Compounds without any hit were thinned out: in the full panel of roughly 83,000, 20% have a hit.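 Single-dose data. Exposure time 48 hours. Values below 10 considered active.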 Values without a mark were called inactive. The source made the active and inactive calls.
The compounds below were run on MDA-MB-468 breast (assay: NCI-60 one-dose screen, 48 h (100 = growth as untreated, 0 = no growth, -100 = all killed)). Conditions: 10 µM unless noted.

| SMILES | growth |
| --- | --- |
| Cc1cn(C2CC(F)C(CO)O2)c(=O)[nH]c1=O (stereo not given) | 90.7% |
| NCCCN(CCCN)CCCNCc1c2ccccc2c(CNCCCN(CCCN)CCCN)c2ccccc12 | 83.4% |
| c1cnc2[nH]cc(-c3nc(-c4ccsc4)cs3)c2c1 | 74.6% |
| COc1ccc(C(=O)c2cc(OC)c3c(c2)OCO3)cc1O | 0.266% (active) |
| CC(C)CCC[C@@H](C)[C@H]1CC[C@H]2[C@@H]3CC=C4N(c5ccccc5)C(=O)CC[C@]4(C)[C@H]3CC[C@]12C | 96.4% |
| O=CN(SSN(C=O)C1CCCCC1)C1CCCCC1 | 108% |
| C=C1C(=O)O[C@H]2[C@H]1CC/C(COC(=O)/C=C\C(=O)NCc1ccc(Cn3c(=O)sn(-c4ccccc4)c3=O)cc1)=C\CC[C@@]1(C)O[C@@H]21 | 30.5% |
| O=C(COc1ccc(C2SCC(=O)N2c2ccccc2)cc1)c1ccccc1 (stereo not given) | 85.3% |
| CC(=O)CC(=O)SC1=NCCS1 | 124% |
| c1ccc(-c2nc3sc(C(c4ccccc4)c4ccccc4)nn3c2-c2ccccc2)cc1 | 96.1% |
| N#Cc1c(-c2ccc(F)cc2)nc(N=Nc2c(O)[nH]c3ccc(Cl)cc23)nc1N1CCOCC1 | 47.1% |
| COc1ccc2nc3cc(Cl)ccc3c(NCCCNC(C)=O)c2c1 | 39.5% |
| CCN(CC)CCNC(=O)c1ccc(-c2nc3ccc4[nH]ncc4c3c3c2CCCC3)cc1 | 17.4% |
| CC1CN(Cc2ccccc2)C(=O)NC1=O (stereo not given) | 111% |
| COc1ccc(/C(Cl)=N/N=C(\Cl)c2cc(OC)c(OC)c(OC)c2)cc1OC(C)=O | 95.5% |
| CCN(CC)CCC(=O)Nc1ccc(Cn2nnc3c2C(=O)c2nnn(Cc4ccc(NC(=O)CCN(CC)CC)cc4)c2C3=O)cc1 | -66.4% (active) |
| C=C(C)[C@@H]1CC[C@]2(C)CC[C@]3(C)[C@H](CC[C@@H]4[C@@]5(C)CCCNC(C)(C)[C@@H]5CC[C@]43C)[C@@H]12 | 26.2% |
| Cn1cc(C(=O)c2nc(-c3c[nH]c4ccc(F)cc34)no2)c2cc(F)ccc21 | 107% |
| COC(=O)C1=C(C)C(=O)CC1 | 110% |
| COC(=O)c1c(-c2ccccc2)csc1NC(=O)c1c(-c2ccccc2)noc1C | 63.6% |

| SMILES | growth |
| --- | --- |
| O=C(CSc1nc2ccccc2c(=O)n1-c1ccccc1)Nc1ccc(S(=O)(=O)Nc2nccs2)cc1 | 56.4% |
| CCOc1ccc(C(=O)O)cc1 | 83.4% |
| CCNCCNc1c(C)c(-c2ccc(C(F)(F)F)cc2)c(C#N)c2nc3ccccc3n12 | 56.1% |
| c1ccc2c(c1)oc1cc3c(cc12)nnc1cccn13 | 108% |
| CCCCCCNC(=O)Oc1ccc(/C(=C(\C)c2ccc(OC)cc2)c2ccc(OCCN3CCCCC3)cc2)cc1 | 75.6% |
| Cc1[nH]c(C(=O)Nc2ccccc2OCc2cccc(C(=O)NC3CCNC3)c2)c(Cl)c1Cl (stereo not given) | 22% |
| COc1cc(-c2nccc3[nH]c(-c4cccc5[nH]ccc45)nc23)cc(OC)c1OC | -26.1% (active) |
| COc1ccc(C(=O)N2NC(=O)/C(=C/c3cn(-c4ccccc4)nc3-c3ccccc3)N=C2c2ccccc2)cc1 | 95.7% |
| O=C(/C=C/c1ccc(F)cc1)Nc1cccc2cccnc12 | -19.1% (active) |
| Oc1ccccc1/C=N/NC(=S)NC1CC2C=CC1C2 (stereo not given) | 73.1% |
| O=C(Nc1nc2ccccc2s1)c1cc(-c2ccc(F)cc2)n2nc(-c3ccccc3)cc2n1 | 118% |
| COc1ccc2nc3c(n2c1)C(=O)C(=O)c1ccccc1-3 | -10.8% (active) |
| CCn1nc(-c2ccc(C(=O)OC)cc2)nc2c(=O)n(C)c(=O)nc1-2 | 82% |
| Cc1cc2c(C(C)C)c(O)c(O)c(C=Nc3ccccc3[N+](=O)[O-])c2c(O)c1-c1c(C)cc2c(C(C)C)c(O)c(O)c(C=Nc3ccccc3[N+](=O)[O-])c2c1O | 80.5% |
| COc1cc(-c2ncn(/C=C\c3nnco3)n2)cc(C(F)(F)F)c1 | -28.9% (active) |
| COc1ccc(/C=C/c2nc(NCCCN(C)C)c3ccccc3n2)cc1 | -43.8% (active) |
| COc1cc(F)c(/C=C/c2cc(/C=C/c3cc(OC)c(OC)cc3F)n(-c3cc(F)cc(F)c3)n2)cc1OC | -37.6% (active) |
| CC(C)(C)C(=O)/C=C/c1ccc([N+](=O)[O-])cc1 | 45.5% |
| CSc1ccc(C(=O)C[n+]2cccc(C)c2)cc1 | 91.1% |
| COc1ccc(C2=NN(C(=O)c3cc(OC)c(OC)c(OC)c3)C(c3ccc(Cl)cc3)C2)cc1OC (stereo not given) | 9.76% (active) |

— PubChem BioAssay (NCI)
